Laboratory results: the supplement of paper PMC8253809
Several values for one entry are separate records, joined by “and”; a condition that tells them apart may be missing. Equal entries are not always repeated.

Experiments:
Assay in all cases: growth inhibition (% activity, log2 RLU normalised to DMSO / staurosporine); higher = more growth inhibition
Settings in all cases: 33 µM
DIPGX29 = test system: DIPGX29 (H3.3 K27M diffuse intrinsic pontine glioma line)
Outline: (§1)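 Approved drugs were tested in triplicate at a single final concentration of about 33 μM for 7 days at 37 °C, 5% CO2, on pHGG cell lines and H9-derived neural stem cells. Readout was CellTiter-Glo luminescence, log2-transformed and scaled per plate to % activity between solvent and positive control wells. The median over replicates gives the growth-inhibition value.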

DIPGX37 = test system: DIPGX37 (H3.3 K27M diffuse intrinsic pontine glioma line)
Outline: as §1

DIPGX7 = test system: DIPGX7 (H3.3 K27M diffuse intrinsic pontine glioma line)
Outline: as §1

DIPGX9 = test system: DIPGX9 (diffuse intrinsic pontine glioma line)
Outline: as §1

HGGX39 = test system: HGGX39 (paediatric high-grade glioma line)
Outline: as §1

HGGX6 = test system: HGGX6 (H3.3 G34R paediatric high-grade glioma line)
Outline: as §1

HNSC = test system: HNSC
Outline: as §1

SUDIPGIV = test system: SUDIPGIV (diffuse intrinsic pontine glioma line)
Outline: as §1

SUDIPGVI = test system: SUDIPGVI (diffuse intrinsic pontine glioma line)
Outline: as §1

SUDIPGXIII = test system: SUDIPGXIII (diffuse intrinsic pontine glioma line)
Outline: as §1

Structure (SMILES)	growth inhibition (DIPGX29)	growth inhibition (DIPGX37)	growth inhibition (DIPGX7)	growth inhibition (DIPGX9)	growth inhibition (HGGX39)	growth inhibition (HGGX6)	growth inhibition (HNSC) [%]	growth inhibition (SUDIPGIV)	growth inhibition (SUDIPGVI)	growth inhibition (SUDIPGXIII)
CN1CC(=O)N2[C@H](c3ccc4c(c3)OCO4)c3[nH]c4ccccc4c3C[C@@H]2C1=O	-0.154%	2.3%	0.64%	0.257%	2.46%	0.71%	-0.244	0.899%	-1.44%	2.73%
CN(C)CCCN1c2ccccc2CCc2ccccc21	-0.201%	2.87%	0.728%	1.54%	6.76%	3.35%	3.17	2.4%	-0.367%	2.4%
CC(C)CN(C[C@@H](O)[C@H](Cc1ccccc1)NC(=O)O[C@H]1CCOC1)S(=O)(=O)c1ccc(N)cc1	-0.715%	-0.112%	-0.0284%	-0.297%	-0.345%	-0.047%	-1.76	-2.74%	-1.11%	0.567%
C=CC[N+]1([C@H]2C[C@H]3[C@@H]4CC[C@H]5C[C@H](O)[C@@H](N6CCOCC6)C[C@]5(C)[C@H]4CC[C@]3(C)[C@H]2OC(C)=O)CCCC1	-0.303%	-0.692%	1.36%	0.151%	4.24%	1.87%	2.05	-0.149%	0.535%	1.02%
C=C1CCC(O)CC1=CC=C1CCCC2(C)C1CCC2C(C)CCCC(C)(C)O (centres undefined)	-0.0142%	2.58%	3.34%	-0.221%	3.14%	0.603%	-1.74	3.43%	-3.1%	-0.781%
CCCCCCCCOc1ccccc1C(=O)Nc1ccc(C(=O)OCC[N+](C)(CC)CC)cc1	1.1%	-1.75%	3.53%	2.15%	53.7%	10.8%	1.89	4.07%	-1.27%	2.78%
NNC(=O)c1ccncc1	3.87%	-2.25%	1.93%	0.954%	0.333%	-0.478%	44.1	3.88%	-2.88%	-0.311%
Nc1nc(Cl)nc2c1ncn2[C@@H]1O[C@H](CO)[C@@H](O)[C@@H]1F	14.6%	9.43%	17.6%	43.6%	20%	12.5%	64.4	45%	2.3%	14.3%
COc1c(N2CCNC(C)C2)c(F)cc2c(=O)c(C(=O)O)cn(C3CC3)c12 (centres undefined)	0.952%	-1.73%	2.3%	1.28%	4.77%	0.493%	8.87	1%	2.31%	1.42%
Cc1onc(-c2c(Cl)cccc2Cl)c1C(=O)N[C@@H]1C(=O)N2[C@@H]1SC(C)(C)[C@@H]2C(=O)O	1.78%	1.6%	0.879%	0.739%	2.25%	1.63%	-0.363	1.41%	2.27%	-0.796%
CN(C)CCOC(c1ccccc1)c1ccccc1	-3.3%	-0.629%	-0.0174%	-1.77%	-3.3%	-2.72%	2.53	-1.12%	-3.73%	-1.22%
CC(C(=O)O)c1ccc(-c2ccccc2)c(F)c1 (centres undefined)	0.779%	3.25%	1.53%	1.06%	2.57%	1.43%	0.919	-4.24%	2.75%	-0.916%
CO[C@H]1/C=C/O[C@@]2(C)Oc3c(C)c(O)c4c(O)c(c(/C=N/N5CCN(C)CC5)c(O)c4c3C2=O)NC(=O)/C(C)=C\C=C\[C@H](C)[C@H](O)[C@@H](C)[C@@H](O)[C@@H](C)[C@H](OC(C)=O)[C@@H]1C	-0.241%	-0.311%	-0.321%	-1.43%	0.825%	3.31%	-3.9	-0.0069%	-1.69%	1.7%
N=C(N)c1ccc(OCCCCCOc2ccc(C(=N)N)cc2)cc1	12.3%	-2.71%	16.9%	13.9%	42.9%	20.2%	43.6	45%	44.2%	16.5%
N#C[C@@H]1C[C@@H]2C[C@@H]2N1C(=O)[C@@H](N)C12CC3CC(CC(O)(C3)C1)C2	2.2%	1.41%	1.21%	0.435%	5.53%	2.65%	8.15	7.37%	2.7%	7.88%
CC(=O)Nc1ncc([N+](=O)[O-])s1	-0.525%	-1.35%	-1.25%	-0.952%	1.46%	1.88%	-5.25	-1.68%	-0.127%	11.8%
CS(=O)(=O)OCCCCOS(C)(=O)=O	1.61%	2.89%	1.75%	1.86%	3.01%	2.25%	-0.43	0.215%	0.662%	0.839%
CN1CCN(c2c(F)cc3c(=O)c(C(=O)O)cn4c3c2OCN4C)CC1	0.647%	0.371%	3.3%	2.03%	2.92%	3.21%	2.71	1.21%	4.19%	-0.0388%
CCCNC(=O)NS(=O)(=O)c1ccc(Cl)cc1	2.28%	4.25%	2.73%	6.15%	3.29%	2.21%	9.27	2.61%	2.64%	0.944%
CCN(CC)C(=S)SSC(=S)N(CC)CC	1.19%	3.53%	5.8%	10.8%	3.44%	3.72%	50	-0.505%	1.15%	0.0312%
CC(C(=O)O)c1ccc2c(c1)Cc1cccnc1O2 (centres undefined)	0.469%	2.25%	2.38%	1.73%	3.25%	2.19%	2.91	-1.77%	3.45%	-1.63%

Structure (SMILES)	growth inhibition (DIPGX29)	growth inhibition (DIPGX37)	growth inhibition (DIPGX7)	growth inhibition (DIPGX9)	growth inhibition (HGGX39)	growth inhibition (HGGX6)	growth inhibition (HNSC) [%]	growth inhibition (SUDIPGIV)	growth inhibition (SUDIPGVI)	growth inhibition (SUDIPGXIII)
CN1C(C(=O)Nc2ccccn2)=C(O)c2ccccc2S1(=O)=O	-1.78%	1.01%	-0.635%	-1.57%	0.433%	-2.07%	2.62	-1.29%	0.752%	-1.07%
O=C(Nc1c(Cl)cncc1Cl)c1ccc(OC(F)F)c(OCC2CC2)c1	2.05%	4.42%	2.92%	2.71%	4.08%	2.51%	2.92	7.2%	6.56%	-0.978%
NS(=O)(=O)c1cc2c(cc1C(F)(F)F)NC(Cc1ccccc1)NS2(=O)=O (centres undefined)	-1.42%	2.24%	-1.56%	-0.0939%	-0.621%	1.26%	-0.523	-1.96%	0.355%	0.995%
Nc1ccn([C@H]2CC[C@@H](CO)O2)c(=O)n1	1.28%	0.314%	0.245%	2.8%	6.49%	1.48%	17.8	15.2%	0.499%	1.84%
OC(CCN1CCCC1)(c1ccccc1)C1CCCCC1 (centres undefined)	-1.59%	0.342%	-1.45%	-1.38%	-2.22%	-0.386%	-0.926	-0.217%	-0.619%	-1.02%
NC(Cc1cc(I)c(Oc2cc(I)c(O)c(I)c2)c(I)c1)C(=O)O (centres undefined)	0.479%	2.96%	-0.171%	1.28%	2.01%	-2.56%	27.8	10.6%	7.79%	4.24%
COc1ccc(-c2ccc3cc(C(=O)O)ccc3c2)cc1C12CC3CC(CC(C3)C1)C2	2.22%	0.00524%	1.73%	2.82%	2.84%	2.51%	1.43	3.15%	-4.99%	1.39%
CC1(C)O[C@@H]2[C@@H](CO[C@@]3(COS(N)(=O)=O)OC(C)(C)O[C@@H]23)O1	-3.02%	-1.66%	-1.31%	-2.57%	-2.13%	-3.4%	-3.88	-3.39%	-3.08%	-0.599%
CCCCC(=O)O[C@H]1CC[C@H]2[C@@H]3CCc4cc(O)ccc4[C@H]3CC[C@]12C	2.95%	4.39%	2.96%	8.03%	1.99%	-1.05%	72.8	2.52%	-2.97%	1.55%
CC(=O)OCC(=O)[C@@]1(O)CC[C@H]2[C@@H]3CCC4=CC(=O)C=C[C@]4(C)[C@H]3[C@@H](O)C[C@@]21C	2.24%	0.724%	2.19%	3.92%	5.57%	2.03%	1.11	2.53%	-1.15%	2.13%
Cc1cn(-c2cc(NC(=O)c3ccc(C)c(Nc4nccc(-c5cccnc5)n4)c3)cc(C(F)(F)F)c2)cn1	2.27%	3.07%	4.89%	1.74%	3.66%	2.75%	4.26	1.93%	2.31%	-2.01%
CCc1cccc2c3c([nH]c12)C(CC)(CC(=O)O)OCC3 (centres undefined)	1.41%	0.479%	3.29%	0.48%	2.3%	0.44%	2.88	-3.78%	1.87%	1.77%
CCOC(=O)C1=C[C@]2(CC)CCCN3CCc4c(n1c1ccccc41)[C@@H]32	-2.05%	0.343%	1.55%	0.728%	0.726%	-1.58%	34.5	1.95%	0.167%	3.3%
NC[C@H]1CC[C@H](C(=O)O)CC1	-0.318%	1.11%	0.868%	1.09%	2.3%	0.25%	-0.348	-1.18%	0.626%	-0.00541%
N=C(N)NC(=O)c1nc(Cl)c(N)nc1N	1.79% and -1.36%	1.85% and 0.649%	1.7% and 0.904%	2.64% and 0.337%	2.38% and 4%	-0.794% and 0.512%		7.17% and 6.85%	2.25% and 2.53%	-0.984% and -0.159%
COc1c(N2C[C@@H]3CCCN[C@@H]3C2)c(F)cc2c(=O)c(C(=O)O)cn(C3CC3)c12	0.967%	2.87%	5.33%	1.28%	3.99%	2.07%	2.61	0.935%	2.05%	-1.1%
N=C(N)NC(=N)NCCc1ccccc1	2.55%	2.09%	2.16%	3.4%	3.43%	1.66%	13	3.22%	7.27%	2.1%
Nc1nc(O)c2ncn(CCC(CO)CO)c2n1	-0.633%	1.72%	0.291%	-0.106%	0.105%	-0.242%	0.639	0.184%	1.56%	0.273%
CCCCc1ncc(/C=C(\Cc2cccs2)C(=O)O)n1Cc1ccc(C(=O)O)cc1	-0.827%	0.563%	-1.23%	-0.197%	0.41%	0.268%	-1.62	-1.58%	0.0226%	-13.9%
CC1(C)S[C@@H]2[C@H](NC(=O)[C@H](NC(=O)N3CCN(S(C)(=O)=O)C3=O)c3ccccc3)C(=O)N2[C@H]1C(=O)O	-1.26%	0.368%	-0.979%	-1.9%	-0.656%	-0.1%	-2.17	0.286%	-2.19%	2.64%
